ANO1 activ – activates or potentiates the mouse TMEM16A chloride channel. Q8BHY3. B-score at 10 µM. 340,000 tested, 0.3% active. HEK293 TMEM16A/YFP-H148Q/I152L, iodide quench fluorescence; stronger effect = lower value;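 active means fluorescence-ratio B-score plate-corrected deviation score at least 3 library SD below zero, with starting fluorescence score within 5 deviations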;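 further: channel opened by trigger with iodide after compound preincubation; score built on the fluorescence ratio of max minus min over baseline; more negative score means more quench and so TMEM16A activation or potentiation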
CRFBP-R2 agonist – agonists of human CRF-binding protein/CRF-R2 receptor complex. HEK293 CRF-R2/CRF-BP, calcium dye fluorescence (FLIPR); percent of saturating CRF peptide response. activation, % at 13.2 µM. 350,000 tested, 0.46% active. AID 588473;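 active means activation of at least 50%, plus an integration ratio under a set limit after plate pattern correction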
ANO1 block – inhibitors of mouse TMEM16A calcium-activated chloride channel; Q8BHY3; HEK293 TMEM16A/YFP iodide influx fluorescence, ionomycin; normalized B-score (activity score, 25-100; higher = stronger inhibition) at 10 µM; 310,000 tested, 1.2% active; AID 588511;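 active means ratio plate-corrected score three or more library SD toward inhibition, starting fluorescence score within five deviations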;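 further: score derived from kinetic fluorescence span divided by baseline fluorescence per well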
RTF Ca sens act – cardiac RTF calcium sensitization | P19429+P45379 | IANBD-labeled TnC RTF fluorescence at EC20 calcium; 0% EC20 calcium, 100% full calcium | activation, % at 7.2 µM | 340,000 tested, 0.24% active | AID 493008;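 active means activation above the mean over all tested compounds plus 3 SD, cut at about 30% in these data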;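 further: rise in fluorescence read as greater calcium sensitivity of cardiac thin filaments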
CRFBP-R2 block – antagonists of CRF-binding protein/CRF-R2 receptor complex. AID 588475. HEK293 CRF-R2/CRF-BP, CRF-induced calcium fluorescence. 350,000 tested, 0.59% active. inhibition, % at 11.8 µM;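 active means inhibition of the ligand-induced calcium signal above about 50% at the single tested concentration, limit read from the data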
Cardiac RTF inh – cardiac RTF calcium desensitization; P19429+P45379; IANBD-labeled cardiac RTF, Ca2+ fluorescence; inhibition, % at 7.15 µM; 340,000 tested, 0.12% active; AID 493244;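 active means inhibition above the mean inhibition of all tested compounds plus 3 SD, cut at about 17% in these data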;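 further: assay run at fixed EC70 calcium of 1.6 mM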
TMEM16A reconf – re-confirmation of mouse TMEM16A chloride channel inhibitors; inhibition, % at 10 µM; 2,300 tested, 39% active; AID 652189; HEK293 TMEM16A/YFP-H148Q, iodide quench fluorescence; ionomycin added to raise cell calcium; shares compounds with ANO1 block;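 active means mean duplicate percent inhibition, scaled so buffer wells are 0 and the reference blocker 100, over three buffer SD above buffer mean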
TMEM16A Ca cntr – counter-screen for TMEM16A inhibitors: effect on calcium mobilization | shares compounds with ANO1 block | TMEM16A/YFP HEK293, Fluo4 calcium mobilization | calcium response (% of ionomycin), % at 10 µM | 2,300 tested, 2% active | AID 652231;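 active means duplicate-averaged calcium signal over 20% of the ionomycin maximum, relative to buffer baseline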;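 further: each well's signal is peak minus trough fluorescence divided by its pre-addition baseline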
YFP-HEK293 quench – counter-screen for TMEM16A inhibitors: effect in parental YFP-HEK293 cells. shares compounds with ANO1 block. iodide YFP quench, ionomycin. YFP ratio F(max-min)/F0 at 10 µM. 2,300 tested, under 10 active;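 active means yellow fluorescent protein signal ratio exceeding the buffer control mean by over 5 SD of those controls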;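 further: ratio is mean of duplicate wells from kinetic YFP trace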
ClC-1 inh – rat ClC-1 inhibition, TMEM16A specificity screen. 2,300 tested, under 10 active. ratio percent, % at 10 µM. shares compounds with ANO1 block. CHO ClC-1-YFP, iodide influx fluorescence quench; iodide control reads 0, buffer control 100. AID 652236;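 active means duplicate-mean ratio percent above the mean of iodide-only control wells, which defines zero, plus 5 of their SD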;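 further: higher percent means stronger block of ClC-1 iodide influx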
Target sequence (P35524 whole entry, looked up): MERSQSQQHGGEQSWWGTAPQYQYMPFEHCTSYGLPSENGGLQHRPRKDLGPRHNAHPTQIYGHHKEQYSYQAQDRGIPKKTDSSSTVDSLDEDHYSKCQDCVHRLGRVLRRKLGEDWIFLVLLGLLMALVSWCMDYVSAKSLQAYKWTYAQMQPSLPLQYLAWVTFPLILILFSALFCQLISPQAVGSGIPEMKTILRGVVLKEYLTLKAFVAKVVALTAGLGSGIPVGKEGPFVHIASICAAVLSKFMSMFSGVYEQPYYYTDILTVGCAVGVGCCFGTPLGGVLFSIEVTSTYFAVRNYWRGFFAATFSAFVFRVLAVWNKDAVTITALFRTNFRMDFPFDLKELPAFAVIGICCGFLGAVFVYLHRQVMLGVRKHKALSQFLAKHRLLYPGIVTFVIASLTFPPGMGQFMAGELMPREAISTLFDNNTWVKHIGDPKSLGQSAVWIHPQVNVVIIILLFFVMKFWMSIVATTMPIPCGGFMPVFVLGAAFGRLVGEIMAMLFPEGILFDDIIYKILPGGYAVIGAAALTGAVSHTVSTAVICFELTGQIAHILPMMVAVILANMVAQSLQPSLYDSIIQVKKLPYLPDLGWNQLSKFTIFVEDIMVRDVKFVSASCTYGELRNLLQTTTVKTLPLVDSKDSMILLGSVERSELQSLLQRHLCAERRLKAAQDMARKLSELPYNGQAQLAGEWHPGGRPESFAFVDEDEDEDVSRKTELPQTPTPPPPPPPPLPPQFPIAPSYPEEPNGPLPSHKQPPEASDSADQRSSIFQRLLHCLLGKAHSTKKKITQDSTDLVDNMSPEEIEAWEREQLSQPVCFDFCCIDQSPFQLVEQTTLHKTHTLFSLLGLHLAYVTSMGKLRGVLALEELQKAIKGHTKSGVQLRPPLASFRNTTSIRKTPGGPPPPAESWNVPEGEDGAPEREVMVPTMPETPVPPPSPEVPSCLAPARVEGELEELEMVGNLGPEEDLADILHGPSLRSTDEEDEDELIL
Hits are given with their value; . = inactive; / = not tested or not shown. An excerpt weighted towards active compounds, which were near 2.4% of everything screened.

SMILES	ANO1 activ	CRFBP-R2 agonist	ANO1 block	RTF Ca sens act	CRFBP-R2 block	Cardiac RTF inh	TMEM16A reconf	TMEM16A Ca cntr	YFP-HEK293 quench	ClC-1 inh
Cc1ccc(-c2noc(CCCC(=O)NC3CCCC3)n2)cc1	.	.	25	.	.	.	.	.	.	.
CCC(=O)NN1CCc2cc3ccc(C)cc3nc21	.	.	.	.	.	.	/	/	/	/
Nc1nc2c(s1)CCc1c-2cnn1-c1ccccc1	.	.	.	.	.	.	/	/	/	/
Cc1ccc(S(=O)(=O)N(C)C)cc1NC(=O)C1CCCN(C(=O)c2ccc(Cl)cc2)C1 (configuration not stated)	.	.	.	.	.	.	/	/	/	/
COc1ccc(CNC(=O)COC(=O)c2cc(S(=O)(=O)N3CCOCC3)ccc2O)cc1OC	.	.	/	.	.	.	/	/	/	/
Cc1nnc(SCc2cnc(-c3ccc(C(C)C)cc3)s2)n1C	.	.	100	.	.	.	24%	.	.	.
O=C(CCc1nc2ccccc2c(=O)[nH]1)NCCN1C(=O)S/C(=C\c2ccc(Cl)cc2Cl)C1=O	.	.	25	.	.	.	.	.	.	.
Cc1nc(SCc2ccc(Cl)c(Cl)c2)ncc1C(=O)O	.	.	25	.	.	.	22.0%	.	.	.
CCc1nn(CC(=O)NCCC(C)C)c(=O)c2cc3c(OC)cccc3n12	.	.	.	.	.	.	/	/	/	/
Cc1ccc(-c2noc(CSc3nnc(-c4ccncc4)n3-c3ccc(C)cc3)n2)cc1	.	.	.	.	.	.	/	/	/	/
O=C(CC1SC(N2CCCC2)=NC1=O)Nc1ccc(C(=O)NCc2ccccc2F)cc1 (configuration not stated)	/	.	/	/	.	/	/	/	/	/
Cc1ccc(/C=N/NC(=O)c2ccc(-n3cnnn3)cc2)cc1	.	.	/	.	.	.	/	/	/	/
S=C(NCCN1CCOCC1)N/N=C/c1c2ccccc2cc2ccccc12	.	.	.	.	.	.	/	/	/	/
COc1ccc(CCNc2cc(N3CCN(C(=O)c4ccccc4F)CC3)ccc2[N+](=O)[O-])cc1OC	.	.	25	.	.	.	42.5%	.	.	.
CC(Sc1nc2ccccc2s1)C(=O)c1c(N)n(C)c(=O)n(C)c1=O (configuration not stated)	.	.	100	.	.	.	.	.	.	.
CC(=O)c1ccc(N2CCN(C(=S)Nc3ccccc3)CC2)cc1	.	.	100	.	.	.	.	.	.	.
Cc1cc(C(C)(C)C)oc1C(=O)N(CC(=O)NC1CCCC1)c1c(C)cccc1C	.	.	100	.	.	.	26.5%	.	.	.
CCN(CC)S(=O)(=O)c1ccc(-c2nnc(SCC(=O)Nc3cc(OC)cc(OC)c3)o2)cc1	.	.	100	.	.	.	.	.	.	.
Cc1cc(/C=N/n2cnnc2)c(C)n1-c1ccc(OCc2ccc(Cl)cc2)cc1	.	.	100	.	.	.	24.5%	.	.	.
Cc1ccnc(Nc2nc(-c3ccc(O)c(O)c3)cs2)c1	.	.	25	.	.	.	.	.	.	.
COc1ccc(-c2nc3cnccn3c2NCc2ccccc2)cc1SC1CCCCC1	.	.	25	.	.	.	.	.	.	.
C=CCNC(=S)NNC(=O)c1ccc(OCCC)cc1	.	.	.	.	.	.	/	/	/	/
CCN(CC)S(=O)(=O)c1ccc(-c2nnc(SCC(C)=O)o2)cc1	.	.	.	.	.	.	/	/	/	/
Cc1ccc(SCC(=O)N(Cc2nc(-c3ccccc3)no2)C(C)C)cc1	.	.	100	.	.	.	.	.	.	.
COc1cccc(CC(=O)Nc2ccc(S(=O)(=O)N3CCCCC3)cc2)c1	.	.	/	.	.	.	/	/	/	/
SMILES	ANO1 activ	CRFBP-R2 agonist	ANO1 block	RTF Ca sens act	CRFBP-R2 block	Cardiac RTF inh	TMEM16A reconf	TMEM16A Ca cntr	YFP-HEK293 quench	ClC-1 inh
Cc1ccc(-c2cn3nc(C)c(C)nc3n2)cc1	.	.	.	.	.	.	.	.	.	.
CCCOc1ccc(-c2nnn(CC(=O)c3ccc4c(c3)OCCO4)n2)cc1	.	.	100	.	.	.	17%	.	.	.
Oc1ccc(Br)cc1CNc1cnc2ccccc2c1	.	.	.	.	.	.	/	/	/	/
CC1CC(C)CN(c2cc(=O)n(Cc3ccc(F)cc3)c(=O)[nH]2)C1 (configuration not stated)	.	.	100	.	.	.	.	.	.	.
Cc1nc2ccccc2c2oc(C(=O)NCc3ccccn3)cc12	.	.	25	.	.	.	.	.	.	.
COc1cccc2c1C(=O)C=C(C)C2=O	.	.	25	.	.	.	.	24%	.	.
COc1ccccc1C1c2c(C)nn(-c3ccccc3)c2NC(=O)C1NC(=O)c1ccccc1 (configuration not stated)	.	.	.	.	.	.	/	/	/	/
Cc1ccc(O)c(-c2cc(C(F)(F)F)[nH]n2)c1	.	.	100	.	.	.	56.5%	.	.	.
COc1cccc(OCC(=O)NC2CCS(=O)(=O)C2)c1 (configuration not stated)	.	.	/	.	.	.	/	/	/	/
CC(=O)c1c(C)[nH]c(C(=O)OCC(=O)N2CC(C)OC(C)C2)c1C (configuration not stated)	.	.	.	.	.	.	/	/	/	/
Nc1nc(SCC(=O)c2c(N)n(C3CC3)c(=O)[nH]c2=O)n[nH]1	.	.	/	.	.	.	/	/	/	/
CCOc1cc(S(=O)(=O)NCc2ccccn2)c(C)cc1C	/	/	100	/	/	/	.	.	.	.
